# Measurements reported in the supplement of paper PMC6555819.
# Columns and labels:
# Assay in all cases: PBM binding z-score (relative to random genomic background probes); higher = stronger binding; sequences stand for … in GC…GCGATTGACAGCGTAGAATGAAGG
# [1] = tested on: RARb homodimer (NR concentration 270 nM)
# In short: (§1)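 Scanned fluorescence from custom Agilent 4×180K protein-binding microarrays was regression-normalized. Binding z-scores use random background probes as reference. Ligand-free nuclear receptor dimers were incubated on the arrays for 1 h and detected with antibodies against each partner (one per run).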
# [2] = tested on: RARg:RXRa (NR concentration 270 nM, RXRa partner concentration 90 nM)
# In short: as §1
# [3] = tested on: RARg homodimer (NR concentration 270 nM)
# In short: as §1
# [4] = tested on: RXRa DBDmut IVT, anti-RXR (DBD mutation: RXRa K156A/R161A, NR concentration 90 nM)
# In short: as §1
# [5] = tested on: RXRa homodimer (NR concentration 180 nM)
# In short: as §1
# [6] = tested on: THRa:RXRa (NR concentration 90 nM, RXRa partner concentration 90 nM)
# In short: as §1
# [7] = tested on: THRa homodimer (NR concentration 90 nM)
# In short: as §1
# [8] = tested on: VDR:RXRa (NR concentration 270 nM, RXRa partner concentration 90 nM)
# In short: as §1
# [9] = tested on: VDR homodimer (NR concentration 270 nM)
# In short: as §1
Sequence,PBM binding z-score [1],PBM binding z-score [2],PBM binding z-score [3],PBM binding z-score [4],PBM binding z-score [5],PBM binding z-score [6],PBM binding z-score [7],PBM binding z-score [8],PBM binding z-score [9]
GCTTGTAGATCACGGTTAAGAAAGACTAAGCTAA,-0.369,-0.304,-0.36,0.053,-0.526,-0.523,-1.01,-0.34,-0.582
ATCTCTAGCTAAAAGTTCAGTGAATCCCGAGGAT,2.38,1.43,1.84,0.736,0.493,0.457,-0.0184,0.955,1.64
TAGCCTAGGTCATGGGCCATTATACCACGCGAAC,3.25,4.27,4.52,0.45,3.75,3.17,1.37,2.27,0.862
ACTAGCAGGCCAAGGGTCACTCGAGATTAGTCCG,3.75,3.93,4.02,0.801,4.28,2.45,0.0934,2.56,1.06
CGTACTAGGTCATCCAGGACAGTGAATACATTGA,3.35,3.73,4.47,2.15,2.67,3.76,2.4,4.32,1.81
CCTTACGGGTCACTCACAGGTTATAGCATTTGGA,3.65,5.9,4.5,2.04,4.75,3.07,0.529,3.6,1.28
CGAACGAGGGCATGAGTTGATTGCAAATGCCGAT,0.769,1.29,1.48,2.73,0.985,1.22,-0.209,1.66,1.94
TCTATAAGTTGATTAGGGCAACCGAAACAGCGGA,0.772,0.61,0.741,1.23,0.5,1.11,0.212,0.463,0.543
ATTCAAAGTTCATCTAGGTAACGTAAGATATGCT,3.89,5.29,5.82,4.6,4.46,3.13,0.475,4.93,4.9
CCGACTGGCGCATAAGGTTACCATAAGCCAGCCC,0.729,0.235,0.126,-0.135,0.736,2.26,1.56,-0.0103,0.005
GCTGCTAGGTCAAGTTGGTCAGCTAACGGGTACG,3.78,4.49,5.42,1.81,3.03,2.96,1.13,2.17,0.704
CAAACTAGGTCACATAGGTCAAAGTCCGTGCGTA,4.67,5.93,6.3,2.56,5.67,4.09,1.78,6.27,3.91
CCTATTAGTTGACCATACGGGCAACCGAAGCTCG,1.12,0.753,0.421,0.337,0.116,0.0977,0.187,0.598,0.509
CCTACTGGGCAATCAGGTCATTGATATCAACGTT,2.16,1.56,1.51,0.0815,1.06,3.13,2.55,2.83,1.29
ATCCAAAGGTCGTGAGGTGAGTATACAGAAAGGC,3.47,5.02,4.46,1.72,5.91,3.66,1.97,3.91,1.63
CAAACTCGGTCACGAAAGGTCAAAGTCGAATGAC,5.24,7.03,7.47,1.9,7.26,4.47,1.09,5.86,3.28
AGAATGAGGCTAAGATCAGGGAAACAGAATACAT,0.17,0.222,0.265,-0.309,-0.046,0.533,0.04,-0.231,-0.208
CAAACTAGGTCAAGGTGAAAGTCGGTTTGTGCCA,3.45,3.81,4.95,1.61,2.82,3.49,2.52,2.1,0.978
ACTATTAGTTGACTTAGGGCCACCGATACGACGC,0.765,0.549,0.739,0.785,0.774,2.48,0.956,0.067,0.47
TCTCGGAGGACACGAAAGTCAGAGCTTTCCAGAG,0.384,0.378,1.08,0.647,-0.0691,1.21,0.236,-0.402,-0.621
AGAATGAGGTTATACGCAGATCAGGGAAGAAAGT,0.779,1.67,0.985,1.47,2.3,2.22,0.465,1.35,0.945
AATACAGGGTCAGTAGGCCAGAGTAGGTACGAAT,3.07,4.31,4.31,1.86,3.73,2.38,0.554,2.65,1.72
GCGACTGGGTCAAAGCAGGTTACCATAAGGTTGG,2.76,3.65,3.32,0.713,3.11,4.65,0.279,3.06,0.45
ATATGTAGGTTTGCTGGGGTCATTCAGACTAGGC,3.3,3.6,2.31,2.62,4.91,4.29,3.2,5.56,5.58
TCTTGTAGATCAAGTAGGTTAAGAAAGCCTGAGT,0.305,0.0366,-0.106,0.547,0.304,0.372,-0.238,0.698,0.191
TCATATAGGTAAAAAGTGAAAGTCGGTGTGGTAA,0.0434,0.226,-0.0939,2.01,0.563,-0.0757,-0.132,0.783,0.435
